Assay results published in PubChem BioAssay (NCI).
The panel holds about 79,000 compounds, 15% with a hit somewhere; the sample as a whole holds those more often. Unmarked numbers belong to inactive results. The source made the active and inactive calls. No stated cut-off is given here; in the data, active means growth inhibition above about 70%; inactive means the rest.

Tests used:
[1] = NCI Yeast Anticancer Drug Screen. Data for the rad50 strain (AID 155);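 further: 0% = growth of vehicle-only cultures of the same strain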; conditions: S. cerevisiae rad50 strain growth inhibition; at 50.0 µM; active compounds read high
How it was run: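 Yeast carrying a defined DNA repair defect were exposed to test compounds, and growth was compared with vehicle-treated controls to give percent inhibition.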

[2] = NCI Yeast Anticancer Drug Screen. Data for the mec2-1 strain (AID 157); conditions: S. cerevisiae mec2-1 strain, at 50.0 µM, active compounds read high
How it was run: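 Each compound was tested on mec2-1 yeast, a strain altered in DNA damage repair or cell cycle control. Growth inhibition is reported relative to vehicle.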

[3] = NCI Yeast Anticancer Drug Screen. Data for the sgs1 mgt1 strain (AID 161);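 further: 0% = growth of cultures given vehicle only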; conditions: S. cerevisiae sgs1 mgt1 strain, at 50.0 µM, active compounds read high
How it was run: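 Test agents were incubated with a DNA-repair-mutant yeast strain. Growth was then read and compared against vehicle-treated controls.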

[4] = NCI Yeast Anticancer Drug Screen. Data for the cln2 rad14 strain (AID 165);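 further: 0% = growth equal to vehicle treated cultures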; conditions: S. cerevisiae cln2 rad14 strain, at 50.0 µM, active compounds read high
How it was run: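 Test compounds were added to cln2 rad14 yeast cultures; inhibition of growth was then determined by comparison with vehicle treatment.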

[5] = NCI Yeast Anticancer Drug Screen. Data for the bub3 strain (AID 167); conditions: S. cerevisiae bub3 mutant strain, at 50.0 µM, active compounds read high
How it was run: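 Compounds were applied to a genetically altered yeast strain carrying a cell-cycle control defect. Growth inhibition was scored against vehicle-treated controls.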

[6] = NCI Yeast Anticancer Drug Screen. Data for the mlh1 rad18 strain (AID 175); conditions: S. cerevisiae mlh1 rad18 strain growth inhibition; at 50.0 µM; active compounds read high
How it was run: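 Inhibition values reflect reduced growth of mutant yeast versus vehicle-treated controls following compound exposure; the mutations affect DNA damage repair.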

Structure (SMILES)	growth inhibition [1]	growth inhibition [2]	growth inhibition [3]	growth inhibition [4]	growth inhibition [5]	growth inhibition [6]
CCCNC(=O)Nc1ccccc1OCC	-3.6%	-5.55%	-8.6%	-68%	13.2%	-5.25%
O=C(NCCCCCCNC(=O)OCOC(=O)NCCCCCCNC(=O)Nc1ccc(SCCO)cc1)Nc1ccc(SCCO)cc1	15.7%	12.4%	16.3%	21.1%	27.2%	-36.9%
COc1ccc(C(=O)N=C(N)n2nc(C)cc2C)cc1	-37.8%	-1.35%	-1%	-16.1%	31.9%	-0.75%
COC(=O)c1ccccc1NC(=O)Nc1cc(Cl)ccc1OC	85.5% (active)	91.2% (active)	90.4% (active)	80.8% (active)	88.2% (active)	88.9% (active)
Cc1cc(=O)[nH]c(NN2C(Cl)C(=O)C2c2cccc(Cl)c2)n1 (stereo unspecified)	-5.85%	-34.1%	-9.4%	2.6%	-10.5%	-33%
Cc1cccc(C)c1N=Nc1sc(N)nc1C	20.4%	10.6%	6.65%	-29.9%	-9.65%	22.9%
Nc1ccc(CC(=O)O)cc1	28.6%	-10.7%	-26.4%	-47.2%	7.25%	0.05%
COc1cc(C=O)ccc1OC(C)=O	-33.3%	-15.3%	-35.9%	-31.4%	-10.6%	-24.3%
Cc1ccc2nccnc2c1	-2.45%	3.9%	-12.2%	5.1%	10.9%	-1.85%
CCCNc1ncnc2[nH]ncc12	-44.1%	-25.9%	-39.9%	-23%	-42.2%	-32%
Cc1ccc(N=Nc2ccc(N(C)C)cc2)cc1	18.6%	-8.05%	-16.6%	-51.6%	-6.2%	14.7%
CCNC(=O)C(C(=O)OC)c1ccccc1 (stereo unspecified)	3.7%	-1.5%	5.3%	-3.45%	30.8%	1.2%
COc1ccc([C@H]2CC3C(=O)N(c4ccc(OC)cc4)C(=O)C3c3[nH]c4ccccc4c32)cc1 (stereo partly specified)	-10.1%	-2.95%	-1.05%	-64.2%	-16.4%	-16.9%
Cc1cnc(SC(C)(C)C)c(C)c1	-0.2%	-20.2%	-8.55%	-68.6%	12.9%	-10.5%
COc1ccc(CN(C)C)c(C(O)c2ccccc2)c1 (stereo unspecified)	9.2%	-1.75%	0.7%	7.6%	9.5%	13.2%
CCCCCCCCCCCC[Si](c1ccccc1)(c1ccccc1)c1ccccc1	9.3%	6.2%	26.1%	22.9%	1%	24.5%
O=S(=O)(CSc1ccccc1)c1ccccc1	-21.9%	-33.1%	-16.6%	-8.35%	-25.6%	-39.1%
NNC(=O)CCCO	-33.9%	-24%	-7.5%	-8%	0.4%	8.25%
CCCCCCCCCCCCCCCCSS(=O)(=O)O	8.5%	15.7%	15.8%	-1.15%	0.15%	4.9%
CCNC(=O)OCCN(C)CCOC(=O)NCC	-10%	9.55%	-4.15%	-20%	-7.7%	-0.7%
COc1ccc(N(Cc2ccccc2)c2nn[nH]n2)cc1	13.9%	-18.4%	-3.3%	11.6%	-5.6%	-19.8%
